Only some compounds are listed: those with a hit (about 8.1% of all), similar ones and a draw of the others.
SW480 rereplic: A quantitative high throughput screen for small molecules that induce DNA re-replication in SW480 colon adenocarcinoma cells; SW480 DNA re-replication, Hoechst DNA content imaging, 48 h; Potency, µM (series often up to 46.1 µM), inactives show at the highest dose re-replication activation, usual class: activators; 340,000 tested, 1.8% active; AID 624297, 2012; note: % of control where 0% means no effect; nearly all actives have a fitted effect of over 55% in size
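Image-based read-out: total Hoechst fluorescence of nuclei (405 nm excitation, 500-530 nm emission), with hits raising the fraction of high-intensity nuclei. SW480 colon cells incubated 48 hr with compounds at 37 C.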
KB-V1 cytotox: qHTS assay for MDR1-selective chemotherapeutics: Primary screen using the drug-selected MDR subline cells KB-V1. KB-V1 MDR cells viability, CellTiter-Glo, 72 h. Potency, µM (doses to about 46.1 µM), hits mostly cytotoxic. 400,000 tested, 3.4% active; note: % is set by controls: 0 for no effect and ±100 for the full control effect; nearly all actives have a fitted effect of over 60% in size
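Cytotoxicity toward P-gp-expressing KB-V1 cells was determined as loss of CellTiter-Glo luminescence after 72 h at 37 degrees C. Compounds were tested in quantitative HTS format across a concentration range, with curves fitted to normalized data.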
ELG1 DNA repair: qHTS screen for small molecules that inhibit ELG1-dependent DNA repair in human embryonic kidney (HEK293T) cells expressing luciferase-tagged ELG1 | Potency, µM (series often up to 46.1 µM), for inactives: at the highest dose activity change, negative = inhibition, actives largely listed as inhibitors | 330,000 tested, 2.3% active | HEK293T ELG1-luciferase reporter, luminescence, 16 h; DNA damage induced by 5-fluorouridine; note: % is set by controls: 0 for no effect and ±100 for the full control effect; nearly all actives have a fitted effect of over 55% in size
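Cells (2,000 per well) received 5-fluorouridine plus test compound or DMSO and were incubated 16 hr at 37 °C, 5% CO2. Luciferase activity was read by luminescence 30 min after ONE-Glo addition; signal suppression marked inhibition of damage-induced ELG1 function.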
KB-3-1 cytotox: qHTS assay for MDR1-selective chemotherapeutics: Primary screen using the parental adenocarcinoma cell KB-3-1. Potency, µM (top dose mostly 46.1 µM), hits mostly cytotoxic. 400,000 tested, 1.4% active. KB-3-1 viability, CellTiter-Glo ATP luminescence, 72 h; note: % is set by controls: 0 for no effect and ±100 for the full control effect; nearly all actives have a fitted effect of over 60% in size
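72 h, 37 °C compound treatment of KB-3-1 parental cells; CellTiter-Glo added, 10 min, luminescence read. Data corrected against DMSO-only plates and normalized before curve fitting.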
MCF10A rerep: A quantitative high throughput screen for small molecules that induce DNA re-replication in MCF 10a normal breast cells. MCF 10A DNA re-replication, Hoechst nuclear intensity, 48 h. Potency, µM (doses to about 46.1 µM), for inactives: at the top dose activity, positive = re-replication, hits mostly activators. 350,000 tested, 2.9% active; note: % of control where 0% means no effect; nearly all actives have a fitted effect of over 50% in size
* = called active by the depositor; i = inactive; ? = inconclusive; nt = no result shown; [ ] = another dose, or the depositor's remark. Calls come from the whole dose curve; as a rule, active = well fitted curve in the direction sought with a large enough effect; inconclusive = small, poorly fitted or top-dose-only effect, or another doubt; inactive = no such curve, though single readings can be large; an effect the other way counts as inactive or inconclusive. Potency is the fitted concentration of half-maximal effect.

SMILES	SW480 rereplic	KB-V1 cytotox	ELG1 DNA repair	KB-3-1 cytotox	MCF10A rerep
CS(=O)(=O)N(CC(=O)N1CCCCC1)c1ccc(Cl)c(C(F)(F)F)c1	2%	i	-3%	i	6%
C/C(CCN1CCc2nc(-c3ccccc3)c(-c3ccccc3)cc2C1)=N\O[C@@H](C)c1cn([C@H](CO)Cc2ccccc2)nn1	?	nt	21µM*	nt	?
O=C(CSc1n[nH]c(-c2ccccn2)n1)Nc1ccc(Cl)cc1	9.2µM*	i	21µM*	?	20%
O=C(CN1CCN(Cc2ccccc2Cl)C1=O)NCC1CCCO1 (stereo not given)	0%	i	-6%	i	0%
Cc1cc(C)n(-c2ccc(Cl)c(C(=O)OCC(N)=O)n2)n1	17%	i	3%	i	-4%
CC(=O)c1c(C)[nH]c(C(=O)CN2C(=O)NC(C)(CCC(C)C)C2=O)c1C (stereo not given)	-8%	?	-4%	i	23%
C=C1C=C(C(F)F)n2ncc(C(=O)NCc3ccc(OC)c(OC)c3)c2N1	nt	i	nt	i	nt
CCc1nn(Cc2c(C)cc(C)cc2C)c(=O)c2cc3cc(C)ccc3n12	nt	?	nt	i	nt
O=C(/C=C/c1cccc(Br)c1)NCc1ccncc1	5%	i	0%	i	9%
CCOc1ccc(NC(=O)CN2C(=O)c3ccccc3C2=O)cc1	-17%	?	?	?	-3%
CCc1ccc(-c2cc(C)no2)cc1S(=O)(=O)N1CCN(c2cccc(C)c2C)CC1	-29%	?	-18%	?	?
CCC1CCCCN1C(=O)COC(=O)c1cc(=O)[nH]c2ccccc12 (stereo not given)	-5%	18µM*	?	i	0%
CCN(CC)S(=O)(=O)c1ccc(C(=O)NCCSc2c[nH]c3ccccc23)cc1	1%	i	?	i	11%
Cc1ccc(C(=O)CNc2cccc(Cl)c2)cc1	-6%	i	?	i	?
Cc1cc(C2=NNC(=NC3CCCCC3)SC2)c(C)n1-c1c(C)n(C)n(-c2ccccc2)c1=O	11%	?	?	i	14%
N#Cc1c2c(c(Nc3ccc(F)cc3)n3c1nc1ccccc13)CCCC2	7%	i	nt	?	?
COc1cc(N2C(=O)C=CC2=O)c(OC)cc1Cl	?	?	-13%	?	5.8µM*
O=C(NCCOc1ccccc1)c1cccc(S(=O)(=O)N2CCN(Cc3ccccc3)CC2)c1	nt	?	nt	i	nt
Cc1nn(CC(=O)Nc2ccc(Cl)cc2)c(=O)c2cc(-c3ccccc3)nn12	15µM*	i	?	i	21µM*
CCOC(=O)c1c(NC(=O)c2ccccc2Cl)sc2c1CCc1ccccc1-2	-695%	?	-5%	i	16µM*
CS(=O)(=O)c1ncc(Cl)c(C(=O)Nc2ccc(N3CCOCC3)cc2)n1	10µM*	i	-9%	i	-4%
COc1ccccc1CC(=O)Nc1cc(OC)c(NC(=O)c2ccccc2)cc1OC	3%	i	16µM*	i	2%
COc1ccc(CN(C)CC(=O)NC(=O)NC2CCCCC2)cc1	-4%	?	-2%	i	1%
Cc1ccc(NC(=O)C2=C(C(=O)O)CCCC2)cc1Br	8.2µM*	i	-2%	i	5%
COc1ccc(C2C(C(C)=O)=C(O)C(=O)N2c2nc3ccccc3s2)cc1OC (stereo not given)	?	i	5%	i	2.3µM*
SMILES	SW480 rereplic	KB-V1 cytotox	ELG1 DNA repair	KB-3-1 cytotox	MCF10A rerep
CCn1cc([N+](=O)[O-])c(C(=O)Nc2ccc(Cn3nc(C)cc3C)cc2)n1	-5%	i	0%	i	1%
O=[N+]([O-])c1ccccc1-c1ccc(C(=S)N2CCCCC2)o1	-10%	i	?	i	19%
CCC(=O)Nc1c2c(nn1-c1ccc(C)cc1)CS(=O)(=O)C2	?	i	1%	i	-9%
COc1ccccc1CNCC(O)(c1ccc(Cl)cc1)c1ccc(Cl)cc1	15µM*	?	-7%	i	?
O=C1C=C(Nc2cccnc2)c2ccccc2C1=O	6.5µM*	?	nt	8.2µM*	9.2µM*
Cc1ccc(N2C(=O)N(CC(=O)Nc3cccc(C)c3C)C(=O)C2C)cc1 (stereo not given)	0%	i	?	i	8%
N#Cc1c2n(c3c(=O)n(Cc4ccccc4Cl)cnc13)CCCCC2	-1%	i	?	?	12µM*
CCOC(=O)C1CCN(C(=O)c2oc3ccc(S(=O)(=O)N4CC(C)CC(C)C4)cc3c2C)CC1 (stereo not given)	7%	?	10µM*	?	25%
COc1cc2[nH]c(=S)nc(NCc3cccs3)c2cc1OC	-13%	i	7%	i	-14%
CC(C)(C)OC(=O)NCc1ccc(CNC(=O)c2nc[nH]c2C(=O)N2CCN(C(=O)OC(C)(C)C)CC2)cc1	-1%	i	12µM*	?	24%
O=C(N/N=C/c1cccnc1)c1cc(-c2ccc(Br)cc2)nc2ccccc12	21µM*	i	13µM*	?	?
CCOC(=O)C1CCN(C(=O)NC23CC4CC(CC(C4)C2)C3)CC1	1%	i	-2%	i	24%
COC(=O)c1cc2ccsc2n1CC(=O)N(C)c1ccccc1	-1%	i	-11%	i	0%
CSc1ccc(/C=C/c2ccc3cccc(O)c3n2)cc1	23%	?	?	i	21µM*
Cn1c(CN2CCOCC2)nnc1SCC(=O)Nc1ccc([N+](=O)[O-])cc1O	10%	nt	13µM*	nt	?
Cc1n[nH]c(C)c1N1C(=O)c2cccc3c(N4CCCCCC4)ccc(c23)C1=O	16%	21µM*	?	i	?
COc1ccc([N+](=O)[O-])cc1NC(=O)C(C)OC(=O)/C=C/c1ccco1 (stereo not given)	-105%	?	-22%	i	0%
COc1ccc(C2=CCN3CCCCC3C2)c(-c2ccc(OC)c(OC)c2)c1 (stereo not given)	2%	?	?	?	8.2µM*
COc1ccc(NC(=O)c2sc(NC(=O)C3CC3)nc2C)cc1	-18%	i	-6%	i	-1%
CCc1ccc(/C=C/C(=O)c2cc(Br)ccc(=O)c2O)cc1	?	10µM*	-17%	?	?

From PubChem BioAssay
